High-throughput results (PubChem)
In the library only some 8.1% were active in any assay of this set; here they are far more common.
KB-V1 MDR tox: KB-V1 MDR subline cytotoxicity. KB-V1 MDR cells viability, CellTiter-Glo, 72 h. Potency, µM (highest dose often 46.1 µM), actives largely listed as cytotoxic. 400,000 tested, 3.4% active. AID 1347076; further: nearly all actives have a fitted effect of over 60% in size
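Cells of the MDR subline KB-V1 are plated, dosed with compound at multiple concentrations, and incubated 72 h at 37 degrees C; CellTiter-Glo is then added and luminescence read after 10 min.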
KB-3-1 cytotox: kills parental KB-3-1 adenocarcinoma cells; KB-3-1 viability, CellTiter-Glo ATP luminescence, 72 h; Potency, µM (doses to about 46.1 µM), actives largely listed as cytotoxic; 400,000 tested, 1.4% active; further: nearly all actives have a fitted effect of over 60% in size
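Parental KB-3-1 viability, qHTS format: 72 h compound exposure, 37 °C; CellTiter-Glo; media-only wells and DMSO plates as controls; concentration-effect fits on corrected data.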
MCF10A rereplic: DNA re-replication induction in MCF 10a cells; MCF 10A DNA re-replication, Hoechst nuclear intensity, 48 h; Potency, µM (doses to about 46.1 µM), hits mostly activators; 350,000 tested, 2.9% active; AID 624296; further: nearly all actives have a fitted effect of over 50% in size
SW480 rerep: induces DNA re-replication in SW480 colon adenocarcinoma cells | SW480 DNA re-replication, Hoechst DNA content imaging, 48 h | Potency, µM (highest dose often 46.1 µM), most hits filed as activators | 340,000 tested, 1.8% active | AID 624297; further: nearly all actives have a fitted effect of over 55% in size
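Cells (250 per well) received 23 nL compound or DMSO by pin tool and were kept 48 hr at 37 C, 5% CO2. Nuclei were then stained with Hoechst for 40 min and scanned for DNA content.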
ELG1 DNA repair: blocks ELG1-dependent DNA repair in HEK293T cells. 330,000 tested, 2.3% active. Potency, µM (highest dose often 46.1 µM), usual class: inhibitors. HEK293T ELG1-luciferase reporter, luminescence, 16 h; DNA damage induced by 5-fluorouridine; further: nearly all actives have a fitted effect of over 55% in size
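Overnight (16 hr) co-exposure of 2,000 cells/well to 5-fluorouridine and compound at 37 °C preceded detection. Luciferase was quantified via ONE-Glo luminescence; loss of signal denotes inhibition.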
Hits are given with their value; – = inactive; ? = inconclusive; · = no result shown; ! = not confirmed by another sample; [ ] = remark or other dose. The call rests on the fitted dose curve; in most records, active means well fitted curve in the direction sought with a large enough effect; inconclusive means small, poorly fitted or top-dose-only effect, or another doubt; inactive means no such curve, though single readings can be large; an effect the other way counts as inactive or inconclusive.

SMILES | KB-V1 MDR tox | KB-3-1 cytotox | MCF10A rereplic | SW480 rerep | ELG1 DNA repair
CC(=O)N1N=C(c2cccc(NS(=O)(=O)c3ccc(C)cc3)c2)CC1c1ccco1 (stereo not drawn) | – | ? | ? | 16.4µM | ?
N#C/C(=C/c1ccc2c(c1)OCO2)C(=O)NCCc1c[nH]c2ccccc12 | 15µM | – | ? | ? | ?
CC(O)COc1ccc(/C(=N/O)c2ccccc2)cc1 (stereo not drawn) | – | – | – | – | –
CC(C)CNC(=O)C1CCN(S(=O)(=O)c2ccc(-n3cnnn3)cc2)CC1 | – | – | – | – | ?
O=C(C#Cc1ccccc1)c1cccc([N+](=O)[O-])c1 | ? | – | 2.91µM | 7.31µM | ?
Cc1cc(Sc2nc(N)ncc2[N+](=O)[O-])ncn1 | – | 16.4µM | ? | ? | ?
O=C1NC(=S)N/C1=C/c1cc([N+](=O)[O-])ccc1O | – | – | – | 10µM | –
Cc1cc2[nH]c3c(c[n+](C)c4ccccc34)c2cc1C | – | ? | ? | ? | –
COc1ccc(COC(=O)C2CCN(C(=O)c3ccc(Cl)cc3)CC2)cc1F | – | ? | 15µM | – | –
CC1CCN(c2nc3c(c(=O)[nH]c(=O)n3C)n2CC(C)CSc2nnnn2-c2ccccc2)CC1 (stereo not drawn) | 3.7µM | – | – | – | ?
CCOC(=O)c1sc(NC(=O)CSc2nnc(C(C)C)n2C)nc1C | 23µM | – | – | – | –
CN(C)c1ccc(/C=C/c2sc3ccccc3[n+]2CCCCI)cc1 | 23µM | ? | · | · | ·
COc1ccc2nc(SC(C(=O)c3ccccc3)c3ccccc3)nc(C)c2c1 (stereo not drawn) | – | – | – | – | –
Cc1ccc(NC(=O)CCN2C(=O)NC3(CCCC3)C2=O)cc1S(=O)(=O)N1CCOCC1 | ? | – | – | – | –
CCCS(=O)(=O)c1cscc1NC(=O)c1c(-c2c(F)cccc2Cl)noc1C | ? | ? | – | – | –
Cc1ccc2nc(Cl)c3nnnn3c2c1 | ? | ? | 2.6µM | 1.8µM | ?
CCOC(=O)c1ccc(NC(=S)N2CCN(C)CC2)cc1 | – | – | ? | – | –
CN(C(=O)CN1CCN(c2cc(-c3cccc4oc5ccccc5c34)ncn2)CC1)c1ccccc1 | – | – | · | · | ·
O=C(CCN1C(=O)/C(=C/c2ccc3c(c2)OCO3)SC1=S)NNC(=O)c1cccnc1 | – | – | ? | – | –
Cc1cccc(Cn2cc(/C=C/[N+](=O)[O-])c3ccccc32)c1 | – | ? | 20.6µM | ? | –
COc1cccc2c1OC[C@@H](CO)[C@H]2N(C)C(=O)Nc1ccc(Cl)cc1Cl | 3.3µM | 23µM | – | – | –
CCOc1ccccc1NC(=O)C1CCCN(c2c(CC)c(C)nc3ncnn23)C1 (stereo not drawn) | – | – | – | – | ?
Cc1ccc2[nH]c3c(N4CCN(Cc5ccccc5)CC4)ncnc3c2c1 | 12µM | ? | ? | ? | ?
CN(Cc1ccc(C(F)(F)F)cc1)C(=O)c1ccc(Oc2ccccc2)cc1 | – | ? | 16µM | – | –
Cc1ccc(NC(=O)N2CCOCC2)c(C)c1 | – | – | – | – | –
SMILES | KB-V1 MDR tox | KB-3-1 cytotox | MCF10A rereplic | SW480 rerep | ELG1 DNA repair
O=C(/C=C/c1ccco1)N1CCN(S(=O)(=O)c2cccc([N+](=O)[O-])c2)CC1 | 23.1µM | – | – | – | –
CCN(CC)CCCNC(=O)Cn1ncn2cccc2c1=O | – | – | – | – | –
C/C(=C\c1ccc(C(=O)O)cc1)c1ccc2c(c1)C(C)(C)CCC2(C)C | – | – | – | – | ?
CCNC(=S)N1N=C2c3ccccc3CCC2C1c1ccc(F)cc1 (stereo not drawn) | 21µM | ? | 6.5µM | – | ?
Cc1ccc(C2=NS(=O)(=O)N(C)C(C(=O)NCc3ccc4c(c3)OCO4)=C2)cc1 | – | – | – | – | –
COc1cc(CNc2ccc(C)c(C)c2)cc(OC)c1OC | ? | – | 16µM | 8.2µM | ?
COc1ccc(N(C2=NCCCS2)S(=O)(=O)c2ccc(C(C)(C)C)cc2)cc1 | – | – | – | – | –
COc1ccc(-c2cn[nH]c2-c2ccc(OCc3ccccc3)cc2O)cc1OC | ? | ? | ? | ? | 13µM
COc1cc(C2CC(=O)Oc3cc(C)c(Cl)c(C)c32)cc(OC)c1OC (stereo not drawn) | – | – | ? | – | –
O=C1c2cccc3cccc(c23)C(=O)N1CCN1CCN(CC(O)COCc2ccc(Cl)cc2)CC1 (stereo not drawn) | ? | ? | ? | · | 21µM
